This test can be described thus: qHTS Assay for Rab9 Promoter Activators: Hit Validation Using Renilla Luciferase Read-Out for Rab9. The gist of the method:
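Luciferase reporter read-out: promoter activation measured by luminescence after 10 min with detection reagent at room temperature. Cells were Huh7 with a stable promoter-luciferase construct, treated 24 h at 37 deg C.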
(In general: Quantitative high-throughput screening tests each substance at several concentrations.)

Results filed as inconclusive are left out. A call without a number means that no potency is given here. Active and inactive are the calls of the source. The call rests on the fitted dose curve; in most records, active means well fitted activation curve with a large enough effect; inconclusive means small, poorly fitted or top-dose-only effect; inactive means no such curve, though single readings can be large or run the other way.
Potency means the concentration at half of the fitted maximal effect.

For `Nc1c(N(CCO)C(=O)/C=C/c2ccco2)c(=O)[nH]c(=O)n1Cc1ccccc1`, the Potency result is “inactive”. For `CC(=O)NC(CCCN1C(=O)c2ccccc2C1=O)c1nnn(C)n1` (centres undefined), the Potency result is “inactive”.

In the case of `Brc1ccccc1-c1nnc(CSc2nnc3sc4ccccc4n23)o1`, the Potency entry is “inactive”.

As for `CC1CCCN(S(=O)(=O)c2ccc(C(=O)Nc3nnc(-c4ccncc4)o3)cc2)C1` (centres undefined), the Potency entry was “inactive”.

For the compound `S=C1NCN(CCc2ccccc2)CN1Cc1ccccc1`, the Potency entry is “inactive”.

With `COc1ccccc1CNC(=O)COc1ccc(C)cc1`, the Potency entry is “inactive”.

With `Cc1nc(-c2ccccn2)sc1C(=O)Nc1ccc(F)cc1F`, the Potency entry is “inactive”. The entry for `Fc1ccc(-c2nc3nc4ccccc4nc3n2Cc2ccco2)cc1` is “inactive”; for `C=CCOC(=O)N1CCN(c2cccc(C(F)(F)F)c2)CC1` it is “inactive”; for `CCCc1cc(C(=O)Nc2ccccc2SC)no1` it is “inactive”. As for `Cc1ccc(C2C3=C(CC(C)(C)CC3=O)N(CCN3CCOCC3)C3=C2C(=O)CC(C)(C)C3)cc1`, the Potency was 20.7 µM (active).

In the case of `CC1=C(C(=O)OC2CCCC(C)C2)C(c2ccccc2)NC(=O)N1` (centres undefined), the Potency result is “inactive”. Turning to `COc1ccc(NC(=O)CN(C)C(=O)c2ccc(=O)[nH]c2)cc1`, the Potency entry is “inactive”.

`O=C(C1COc2ccccc2O1)N1CCN(S(=O)(=O)c2ccccc2)CC1` (centres undefined): the Potency result was “inactive”. In the case of `Cc1ccc(NC(=O)c2ncc(Cl)c(Cl)c2Cl)cc1C`, the Potency result was “inactive”. Turning to `O=C(O)CSc1nnc(-c2ccncc2)n1CCc1ccccc1`, the Potency entry was “inactive”. The entry for `CCOCC(=O)Nc1c(C(=O)Nc2ccc3c(c2)OCCO3)oc2ccccc12` is “inactive”. The entry for `C=CCc1ccc(OCCOCCNCCOC)c(OC)c1` is “inactive”. Regarding `NC(=O)COC(=O)c1ccc2noc(-c3ccccc3)c2c1`, the Potency entry is “inactive”. As for `O=C(/C=C/c1ccco1)NCC1OCCc2ccccc21` (centres undefined), the entry is “inactive”; as for `COc1ccc(-n2c(N)c(C(=O)NCc3ccco3)sc2=S)cc1`, “inactive”; as for `COc1ccc(/C=C\c2onc(C)c2S(=O)(=O)N2CCC(C(=O)NCCC(C)C)CC2)cc1`, “inactive”.

In the case of `CCC1CCCCN1CCCNC(=O)c1ccc2nc(N3CCCCC3)sc2c1` (centres undefined), the Potency result is “inactive”. For the compound `CC(C)CC(=O)N1CCN(c2ccc(NC(=O)c3ccco3)cc2)CC1`, the Potency entry was “inactive”.

Turning to `Cc1nc(-c2ccc(S(=O)(=O)Oc3ccc(Cl)cc3Cl)s2)cs1`, the Potency result was “inactive”.

`COc1ccc(-c2noc(N3CCCC(C(=O)Nc4ccccc4F)C3)n2)cc1` (centres undefined): the Potency result was “inactive”. In the case of `Cc1nn(CCCC(=O)NCc2ccc(F)cc2)c(C)c1[N+](=O)[O-]`, the Potency result was “inactive”. As for `Cc1ccc(S(=O)(=O)N2CCN(c3cnn(C)c(=O)c3Cl)CC2)cc1`, the entry is “inactive”; as for `Cc1cc(C)cc(N(CC(=O)NC2CCCC2)C(=O)CNC(=O)c2ccco2)c1`, “inactive”. With `Cc1ccc(NC(=O)NC(=O)c2ccccc2)cc1F`, the Potency result is “inactive”. In the case of `COc1ccc(-n2cc(-c3ccc(Cl)cc3)[nH]c2=S)cc1`, the Potency result was “inactive”. Consider `COc1ccc(-c2nnc(SCC(=O)/C(C#N)=C(\C)N)o2)cc1`, for which the Potency entry is “inactive”.

For the compound `O=[N+]([O-])c1cnccc1Nc1ccc(F)cc1`, the Potency result was “inactive”. In the case of `Cc1[nH]n(-c2cccc3ccccc23)c(=O)c1/C=N/c1sc2c(c1C#N)CCC2`, the Potency result was “inactive”.

With `O=C(NCCc1ccccc1)c1cc2ncc(Br)cn2n1`, the Potency entry was “inactive”. Regarding `Cc1ccc(C(=O)c2cncc(Br)c2)cc1`, the Potency result was “inactive”. For the compound `Cc1ccc(C(=O)NC2CCN(CC(=O)Nc3c(C)cc(C)cc3C)CC2)cc1`, the Potency entry is “inactive”. As for `O=C(CCN1C(=O)c2ccccc2C1=O)Nc1ccc(-c2nc3ccccc3s2)cc1`, the Potency entry was “inactive”.

In the case of `CCCCn1c(Nc2ccc(OC)cc2)nc2ccccc21`, the Potency result is “inactive”. The entry for `COc1ccccc1C(=O)Nc1nnc(SCC(=O)NC2CCCC2)s1` is “inactive”; for `Cc1ccc(C)c(Nc2cc(C)nc3ncnn23)c1` it is “inactive”. With `CCCOP(=O)(c1ccc(N(C)C)cc1)C(O)c1cccnc1` (centres undefined), the Potency result is “inactive”. `Cc1ccc(S(=O)(=O)/N=C2\C=C(Nc3cccc(C(=O)O)c3)C(=O)c3ccccc32)cc1`: the Potency result was “inactive”. With `COc1ccc(C(=O)OCC(=O)N2CCCC2=O)c(OC)c1`, the Potency result is “inactive”.

In the case of `Cc1ccc2nc(NC(=O)CCn3cccc3)sc2c1`, the Potency result was “inactive”.

In the case of `Cc1cccc(N2CCN(C(=S)c3ccccc3)CC2)c1`, the Potency result was “inactive”. As for `COCCNC(=O)C1CCC(CNS(=O)(=O)c2ccc(F)cc2)CC1` (centres undefined), the Potency entry is “inactive”. The entry for `CC(=O)c1cccc(NC(=O)N2CCOCC2)c1` is “inactive”; for `Cc1ccc(C#N)c(SCC(=O)Nc2nccs2)n1` it is “inactive”; for `COC(=O)Nc1nc2ccc(Br)cc2s1` it is “inactive”.

As to `Cc1ccc(C(=O)c2cn[nH]c2-c2ccccc2O)cc1`, the Potency result is “inactive”. As for `CCN(CC)S(=O)(=O)c1ccc(NCc2ccccn2)nc1`, the Potency result is “inactive”.

Regarding `CCCC(C)NC(=O)c1ccc(OCc2ccc(Cl)cc2)c(OC)c1` (centres undefined), the Potency result is “inactive”. The entry for `Cc1cccc(NC(=O)CSc2nc3ccccc3o2)c1` is “inactive”; for `COCCNC(=O)Cn1nc(-c2ccccc2)c2ccccc2c1=O` it is “inactive”; for `CCOc1cc(C2C(C#N)=C(N)Oc3n[nH]c(C)c32)ccc1OCCN1CCOCC1` (centres undefined) it is “inactive”.

Regarding `CCOC(=O)CSc1nc2cc3c(cc2cc1C#N)OCO3`, the Potency entry was “inactive”. In the case of `Cc1nc2sc(C(=O)OC(C)C)c(N)c2c(C)c1C`, the Potency entry is “inactive”.

In the case of `CC(C)C(NC(=O)c1ccc([N+](=O)[O-])cc1Cl)C(=O)N1CCCC1` (centres undefined), the Potency result was “inactive”.

As for `COCC1CCN(C(=O)c2ccc3oc(Cc4ccccc4)nc3c2)C1` (centres undefined), the Potency entry is “inactive”.

In the case of `COc1ccccc1OCCCC(=O)NCc1ccco1`, the Potency result is “inactive”. As for `Nc1nc(SCCO)[nH]c(=O)c1NC(=O)c1ccco1`, the entry is “inactive”. Regarding `CC1CC(C)CN(CC(=O)N2CCOCC2)C1` (centres undefined), the Potency entry was “inactive”. Turning to `Cc1ccccc1NC(=O)Cc1nc(COC(=O)CC(C)c2ccccc2)cs1` (centres undefined), the Potency entry is “inactive”.

With `CC(Sc1nnc(C(F)(F)F)n1C)C(=O)Nc1ccc(S(N)(=O)=O)cc1` (centres undefined), the Potency result was “inactive”.

Take `COCc1cc(C)nc(N/N=C/c2ccc(-c3ccc(Cl)cc3[N+](=O)[O-])o2)c1C#N`: the Potency entry is “inactive”. Turning to `Cc1ccc2c(c1)sc1nc(=O)n(-c3ccccc3)c(=O)n12`, the Potency result is “inactive”.

In the case of `Cc1ccc(C(=O)Nc2nnc(S(=O)(=O)N3CCOCC3)s2)cc1`, the Potency result was “inactive”. On to `CCc1cc(C(=O)Nc2ccccc2)cs1`, for which the Potency result is “inactive”. Regarding `COc1cccc(C2Nc3ccccc3NC3=C2C(=O)CC(C)(C)C3)c1` (centres undefined), the Potency result was “inactive”. In the case of `O=C(CSc1nnc(-c2ccccn2)o1)Nc1ccccc1Cl`, the Potency entry is “inactive”. `FC(F)(F)c1ccc(Nc2nnnc3ccccc23)cc1`: the Potency result is “inactive”. As for `COc1ccc(NC(=O)CSc2ccc([N+](=O)[O-])cc2)cc1S(=O)(=O)N1CCOCC1`, the entry is “inactive”; as for `Cc1ccc(NC(=O)c2c(O)c3ccccc3n(C)c2=O)nc1`, “inactive”. Regarding `CCC(=O)Nc1cc(-c2cc3ccccc3oc2=O)ccc1OC`, the Potency result was “inactive”. As for `CCN(CC(=O)N(CC(C)C)c1c(N)n(CC(C)C)c(=O)[nH]c1=O)Cc1nc2ccccc2c(=O)[nH]1`, the entry is “inactive”.

With `Nc1ccc(C(=O)Nc2ccccc2N)cc1`, the Potency is 16.4 µM (active). With `Cc1ccc(CNC(=O)Nc2ccc(C)cc2)cc1`, the Potency result is “inactive”. For `N#C/C(=C\c1ccc[nH]1)C(=O)Nc1ccccc1Cl`, the Potency is 23.2 µM (active). As for `CCOc1ccc(CNC(=O)C2CCCN(S(C)(=O)=O)C2)cc1OC` (centres undefined), the entry is “inactive”. In the case of `O=C(CCCOc1ccc(Cl)cc1)N1CCCCC1`, the Potency result was “inactive”. `COC(=O)c1sccc1NC(=S)OC`: the Potency result was “inactive”.

Regarding `O=C(NNC(=O)C1COc2ccccc2O1)c1ccccc1O` (centres undefined), the Potency result is “inactive”. For the compound `Cc1ccc(N(O)C(=O)NCCCCNC(=O)N(O)c2ccc(C)cc2)cc1`, the Potency entry was “inactive”. For `Cc1cccc(C)c1NC(=O)Nc1cccs1`, the Potency entry was “inactive”. Take `COc1ccccc1NC(=S)NCc1ccc(Cl)cc1`: the Potency entry is “inactive”. For `O=C(CSc1nnc(-c2ccccn2)o1)Nc1ccccc1F`, the Potency result was “inactive”. For `Cc1ccc2nc(Nc3ccc(Cl)cc3)c3nncn3c2c1`, the Potency result was “inactive”. As for `O=C(CSc1nnc(-c2csc3c2CCCC3)o1)Nc1ccccc1`, the entry is “inactive”. As for `COC(=O)c1cn(NC(=O)C2CCCCC2)c(=O)c2ccccc12`, the Potency entry was “inactive”.

For the compound `CCCCc1cc(=O)oc2cc(OCC(=O)N3CCOCC3)ccc12`, the Potency entry is “inactive”. Take `Cc1noc(/C=C/N(C)C)c1S(=O)(=O)N1CCCC(C(=O)N2CCCCC2)C1` (centres undefined): the Potency entry was “inactive”. Turning to `CC(C)C1(CCNC(=O)c2cccs2)CCOC(C)(C)C1` (centres undefined), the Potency result was “inactive”. Take `O=C(NC1CCCC1)C(c1ccc(F)cc1)N(C(=O)c1csnn1)c1ccccc1` (centres undefined): the Potency entry was “inactive”. The entry for `CCCN(CCC)CCCNC(=O)c1cc2cc3ccc(Cl)cc3nc2o1` is “inactive”; for `COc1ccc(S(=O)(=O)NC(C(=O)NCCc2ccccn2)C(C)C)cc1` (centres undefined) it is “inactive”. Regarding `NC(=O)C(=O)NN=C1C2CC3CC(C2)CC1C3`, the Potency result is “inactive”. `CCCCCCC(=O)Nc1ccc(C(=O)N/N=C/c2cccnc2)cc1`: the Potency result was “inactive”. On to `COc1ccc(-c2csc(Nc3ncccn3)n2)cc1C`, for which the Potency result was “inactive”. As for `O=C(Nc1nc2ccc(F)cc2s1)c1ccc(N2CCCC2=O)cc1`, the entry is “inactive”; as for `CCOc1cc(C(=O)N=c2sccn2C)ccc1OC(F)F`, “inactive”.

`Cc1ccc(NC(=O)COC(=O)C2C3CC4OC(=O)C2C4C3)cc1Cl` (centres undefined): the Potency entry is “inactive”. `O=C(CN1C(=O)COc2ccc(Cl)cc21)NCC1CCCO1` (centres undefined): the Potency entry was “inactive”.

With `Cn1c(SCc2ccccc2)nnc1-c1cnccn1`, the Potency entry was “inactive”. Consider `CNC(=O)Cn1nc(C)c2ccccc2c1=O`, for which the Potency entry was “inactive”. As for `O=CN1CCN(C(=O)c2ccccc2Cl)CC1`, the Potency result was “inactive”. As for `O=C(NCCc1c[nH]c2ccccc12)C(=O)NCC(c1ccco1)N1CCN(c2ccccc2F)CC1` (centres undefined), the entry is “inactive”; as for `NC(=O)C1(NC(=O)[C@@H]2CC3(CC(c4cccc(NC(=O)[C@@H]5CCC(=O)N5)c4)=NO3)CN2C(=O)c2ccccc2)CC1` (some centres undefined), “inactive”; as for `CCC(C)(C)NC(=O)C(c1ccc(OC)cc1)N(Cc1cccs1)C(=O)CCC(=O)Nc1cc(C)on1` (centres undefined), “inactive”. For the compound `COc1cccc(CNC(=O)CN(c2cc(C)cc(C)c2)S(=O)(=O)c2c(C)noc2C)c1`, the Potency entry was “inactive”. For the compound `COC(=O)c1ccccc1S(=O)(=O)NNC(=O)Nc1ccccc1`, the Potency result was “inactive”. As to `CCOC(=O)c1csc(COc2ccc(OC)cc2)n1`, the Potency entry was “inactive”.

For the compound `COc1cccc(C(C(=O)NC2CCCC2)N(CCC(C)C)C(=O)CCC(=O)Nc2cc(C)on2)c1` (centres undefined), the Potency result is “inactive”. As for `O=C(CCCn1c(=O)oc2ccccc21)N1CCN(c2ccccn2)CC1`, the entry is “inactive”.
